{"source": "PubChem BioAssay (EPA / NIEHS)", "note": "Inconclusive results are not listed. Calls of active or inactive are those of the source. Rule for the calls: active = hit-call score of the fitted dose curve at least 0.9, where 1 is the maximum; inconclusive = response in the unintended direction; inactive = score below 0.9."}
{"read-out": "glucuronosyltransferase (UGT1A1), UGT1A1 (gene 54658)", "assay": "CLD_UGT1A1_6hr: CellzDirect (CLD) Gene Expression Assay for glucuronosyltransferase (UGT1A1) at 6 hours (AID 2283672)", "description": "CLD_6hr is a cell-based, multiplexed-readout assay that uses hepatocyte, a human liver primary cell, with measurements taken at 6 hours after chemical dosing in a 96-well plate.CLD_UGT1A1_6hr is one of 16 assay component(s) measured or calculated from the CLD_6hr assay. It is designed to make measurements of mRNA induction, a form of inducible reporter, as detected with chemiluminescence signals by Quantitative Nuclease Protection Assay (qNPA) technology.Data from the assay component CLD_UGT1A1_6hr was analyzed at the endpoint, CLD_UGT1A1_6hr, in the positive analysis fitting direction relative to DMSO as the negative control and baseline of activity. Using a type of inducible reporter, gain-of-signal activity can be used to understand changes in the reporter gene as they relate to the gene UGT1A1. Furthermore, this assay endpoint can be referred to as a primary readout. To generalize the intended target to other relatable targets, this assay endpoint is annotated to the transferase intended target family, where subfamily is glucuronosyltransferase.\nHuman hepatocyte cultures were treated daily for two consecutive days with fresh dosing solutions containing appropriate concentrations of the 320 ToxCast chemicals (chemical identities were blinded to CellzDirect and other ToxCast collaborators), vehicle control (0.2% DMSO), and positive control inducers as summarized in Table 1. Due to the large number of treatment groups and chemicals examined, the ToxCast chemicals were divided into two groups (spanning two independent cultures of hepatocytes from separate donor preparations (Hu778: ToxCast plates 1 and 2; Hu776: ToxCast plates 3 and 4). Each preparation of human hepatocyte cultures was treated with respective vehicle control, medium only control, set of six positive controls/reference chemicals for the five hepatic receptor pathways, and a subset of eight of the ToxCast chemicals (indoxacarb, pyrithiobac-sodium, norflurazon, cyhalofop-butyl, methomyl, thiram, acetochlor, and propiconazole). These replicate data, coupled with internal replicates designed within the blinded ToxCast chemical library, provided additional data to evaluate interindividual differences between hepatocyte preparations and their potential impact on chemical profiles.Cell morphology and integrity were evaluated using phase-contrast microscopy as an indicator of hepatocyte cell health (Tyson & Green, 1987). Cultures for each treatment group (i.e., media, vehicle [0.2% DMSO], positive control inducers [multiple concentrations], and the ToxCast chemicals [multiple concentrations]) were observed and cell morphology was assessed relative to vehicle control cultures at each harvest time point (0, 6, 24, or 48 h). […] Images were evaluated at the conclusion of the study to assess changes in cell integrity and account for the effects of chemical exposure on uncharacteristic changes in concentration-dependent gene expression profiles. The results from these determinations of apparent cytotoxicity were annotated (yes/no) alongside the corresponding qNPA data for reference.At the conclusion of each treatment period, hepatocyte cultures (96-well) were washed with 1 volume of HBSS, lysed by addition of 25 ul ArrayPlate lysis buffer (HTG, Tucson, AZ), and 70 ul/well of Denaturation Oil, denatured by incubation at 95C for 10 min, and frozen at approximately -70C until analysis by nuclease protection assay (qNPA) (Roberts et al., 2007). For qNPA analysis, cell lysates were thawed at 50C for approximately 30 min, qNPA probes were added, and samples were incubated at 95C for 10 min to begin the detection process by denaturing the target RNA, dissociating the duplexes and secondary structure hybridization. At the conclusion of the hybridization period, S1 nuclease reagent was added to each sample to digest all nonprotected nucleotides at 50C for 60-90 min. […]"}
{"smiles": "CCSC(=O)N(CC(C)C)CC(C)C", "outcome": "inactive"}
{"smiles": "CCCN(CCC)c1c([N+](=O)[O-])cc(C(F)(F)F)c(N)c1[N+](=O)[O-]", "outcome": "inactive"}
{"smiles": "c1ccc(Nc2ccccc2)cc1", "outcome": "inactive"}
{"smiles": "CCOC(=O)[C@H](C)Oc1ccc(Oc2nc3ccc(Cl)cc3o2)cc1", "outcome": "inactive"}
{"smiles": "OB(O)O", "outcome": "inactive"}
{"smiles": "COC(=O)c1c(Cl)nn(C)c1S(=O)(=O)NC(=O)Nc1nc(OC)cc(OC)n1", "outcome": "inactive"}
{"smiles": "CC(C)(c1ccc(O)cc1)c1ccc(O)cc1", "outcome": "inactive"}
{"smiles": "COC(=O)c1ccc(CNS(C)(=O)=O)cc1S(=O)(=O)NC(=O)Nc1nc(OC)cc(OC)n1", "outcome": "inactive"}
{"smiles": "CC(C)(C)[C@@H](O)[C@@H](Cc1ccc(Cl)cc1)n1cncn1", "outcome": "inactive"}
{"smiles": "C#CCOC(=O)[C@@H](C)Oc1ccc(Oc2ncc(Cl)cc2F)cc1", "outcome": "inactive"}
{"smiles": "CCCCOC(=O)C(C)Oc1ccc(Oc2ccc(C(F)(F)F)cn2)cc1", "note": "(stereo not given)", "outcome": "inactive"}
{"smiles": "CSC(=O)c1cccc2nnsc12", "outcome": "inactive"}
{"smiles": "COC(=O)CSc1cc(N=c2sc(=O)n3n2CCCC3)c(F)cc1Cl", "outcome": "inactive"}
{"smiles": "CC1(C)C(C=C(Cl)Cl)C1C(=O)OCc1cccc(Oc2ccccc2)c1", "note": "(stereo not given)", "outcome": "inactive"}
{"smiles": "S=C(S)NCCNC(=S)S.[Mn+2].[S-]C([S-])=NCCN=C([S-])[S-].[Zn+2]", "outcome": "inactive"}
{"smiles": "COc1c(Cl)ccc(Cl)c1C(=O)O", "outcome": "inactive"}
{"smiles": "CCCCCOC(=O)COc1cc(N2C(=O)C3=C(CCCC3)C2=O)c(F)cc1Cl", "outcome": "inactive"}
{"smiles": "CCOC(=O)NCCOc1ccc(Oc2ccccc2)cc1", "outcome": "inactive"}
{"smiles": "CCCCOCCOCCOCc1cc2c(cc1CCC)OCO2", "outcome": "inactive"}
{"smiles": "CCCN(CCC)C(=O)SCC", "outcome": "inactive"}
{"smiles": "CCOC(=O)COc1cc(-n2ncc(C(F)(F)F)c(C)c2=O)c(F)cc1Cl", "outcome": "inactive"}
{"smiles": "CCCCC(CC)CN1C(=O)C2C3C=CC(C3)C2C1=O", "note": "(stereo not given)", "outcome": "inactive"}
{"smiles": "CN(C)C(=O)Nc1ccc(Cl)c(Cl)c1", "outcome": "inactive"}
{"smiles": "CCNc1nc(N)nc(Cl)n1", "outcome": "inactive"}
{"smiles": "COC(=O)c1ccccc1S(=O)(=O)NC(=O)Nc1nc(OC(F)F)cc(OC(F)F)n1", "outcome": "inactive"}
{"smiles": "CCCCC(CC)COC(=O)c1ccccc1C(=O)O", "note": "(stereo not given)", "outcome": "inactive"}
{"smiles": "COC(=O)c1ccc(I)cc1S(=O)(=O)NC(=O)Nc1nc(C)nc(OC)n1", "outcome": "inactive"}
{"smiles": "c1ccc2[nH]c(-c3cscn3)nc2c1", "outcome": "inactive"}
{"smiles": "COC(=O)c1ccccc1C(=O)O", "outcome": "inactive"}
{"smiles": "Oc1ccc(C(c2ccc(O)cc2)C(Cl)(Cl)Cl)cc1", "outcome": "inactive"}
{"smiles": "COc1nc(C)nc(NC(=O)NS(=O)(=O)c2ccccc2OCCCl)n1", "outcome": "inactive"}
{"smiles": "CCC(C)OC(=O)N1CCCCC1CCO", "note": "(stereo not given)", "outcome": "inactive"}
{"smiles": "CCOC(=O)C(C)Oc1ccc(Oc2cnc3cc(Cl)ccc3n2)cc1", "note": "(stereo not given)", "outcome": "inactive"}
{"smiles": "COC(=O)c1cccc(C)c1S(=O)(=O)NC(=O)Nc1nc(OCC(F)(F)F)nc(N(C)C)n1", "outcome": "inactive"}
{"smiles": "N#CSCSc1nc2ccccc2s1", "outcome": "inactive"}
{"smiles": "C=CCOC(Cn1ccnc1)c1ccc(Cl)cc1Cl", "note": "(stereo not given)", "outcome": "inactive"}
{"smiles": "CCC(O)=C1C(=O)CC(C(=O)O)CC1=O", "note": "(stereo not given)", "outcome": "inactive"}
{"smiles": "CCCCCCC(C)OC(=O)COc1nc(F)c(Cl)c(N)c1Cl", "note": "(stereo not given)", "outcome": "inactive"}
{"smiles": "CCN(CC)C(=O)c1cccc(C)c1", "outcome": "inactive"}
{"smiles": "CCOC(=O)C(C)Oc1ccc(Oc2nc3ccc(Cl)cc3o2)cc1", "note": "(stereo not given)", "outcome": "inactive"}
